Reference: PubChem BioAssay AID1159580 (chemical genetic matrix, 2015)
Screen size: about 5,500 compounds; about 2,000 (36%) were called active. About 18% were inconclusive and are not listed. The list shows a part of the results. A number with no mark means an inactive call. Cut-off read from the data, not from the text of the source: active = normalized growth mostly below about 0.91 (no sharp cut-off); inconclusive = no clear call, values can overlap the other calls; inactive = mostly above about 0.92.

Assay: chemical genetic growth profiling, strain panel (AID 1159580);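 note: tested at 20 µM; growth read once vehicle control cultures reached saturation at 30 °C; 1 = growth at the plate median or of vehicle wells; lower values mean less growth of the strain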
Settings: growth OD

## CC[C@@H](C(=O)O)[C@@H]1O[C@@H]([C@@H](C)[C@H](O)[C@H](C)C(=O)[C@H](CC)[C@H]2O[C@]3(C=C[C@@H](O)[C@]4(CC[C@@](C)(C5CC[C@](O)(CC)[C@H](C)O5)O4)O3)[C@H](C)C[C@@H]2C)[C@@H](C)C[C@H]1C (stereo partly specified)
S. cerevisiae deletion strains, locus YAL013W, strain DEP1, active compounds read low
  normalized growth: 0.858 (active)
S. cerevisiae deletion strains, locus YBR021W, strain FUR4, active compounds read low
  normalized growth: 0.168 (active)
S. cerevisiae deletion strains, locus YBR229C, strain ROT2, active compounds read low
  normalized growth: 0.405 (active)
S. cerevisiae deletion strains, locus YCL029C, strain bik1, active compounds read low
  normalized growth: 0.559 (active)
S. cerevisiae deletion strains, locus YDL035C, strain GPR1, active compounds read low
  normalized growth: 0.478 (active)
S. cerevisiae deletion strains, locus YDL074C, strain BRE1, active compounds read low
  normalized growth: 0.412 (active)
S. cerevisiae deletion strains, locus YDL101C, strain DUN1, active compounds read low
  normalized growth: 0.214 (active)
S. cerevisiae deletion strains, locus YDL134C, strain PPH21, active compounds read low
  normalized growth: 0.313 (active)
S. cerevisiae deletion strains, locus YDL185W, strain tfp1, active compounds read low
  normalized growth: 0.993
S. cerevisiae deletion strains, locus YDL192W, strain arf1, active compounds read low
  normalized growth: 0.0725 (active)
S. cerevisiae deletion strains, locus YDR101C, strain arx1, active compounds read low
  normalized growth: 0.569 (active)
S. cerevisiae deletion strains, locus YDR150W, strain NUM1, active compounds read low
  normalized growth: 0.426 (active)
S. cerevisiae deletion strains, locus YDR162C, strain NBP2, active compounds read low
  normalized growth: 0.0697 (active)
S. cerevisiae deletion strains, locus YDR318W, strain mcm21, active compounds read low
  normalized growth: 0.224 (active)
S. cerevisiae deletion strains, locus YDR388W, active compounds read low
  normalized growth: 0.117 (active)
S. cerevisiae deletion strains, locus YDR502C, strain sam2, active compounds read low
  normalized growth: 0.317 (active)
S. cerevisiae deletion strains, locus YEL061C, strain CIN8, active compounds read low
  normalized growth: 0.724 (active)
S. cerevisiae deletion strains, locus YER110C, active compounds read low
  normalized growth: 0.861 (active)
S. cerevisiae deletion strains, locus YER155C, strain BEM2, active compounds read low
  normalized growth: 0.796 (active)
S. cerevisiae deletion strains, locus YER167W, strain BCK2, active compounds read low
  normalized growth: 0.294 (active)
S. cerevisiae deletion strains, locus YGL078C, strain dbp3, active compounds read low
  normalized growth: 0.378 (active)
S. cerevisiae deletion strains, locus YGL086W, strain mad1, active compounds read low
  normalized growth: 0.331 (active)
S. cerevisiae deletion strains, locus YGL248W, strain PDE1, active compounds read low
  normalized growth: 0.282 (active)
S. cerevisiae deletion strains, locus YGR078C, strain PAC10, active compounds read low
  normalized growth: 0.621 (active)
S. cerevisiae deletion strains, locus YGR135W, strain pre9, active compounds read low
  normalized growth: 0.781 (active)
S. cerevisiae deletion strains, locus YGR229C, strain SMI1, active compounds read low
  normalized growth: 0.15 (active)
S. cerevisiae deletion strains, locus YGR252W, strain gcn5, active compounds read low
  normalized growth: 0.312 (active)
S. cerevisiae deletion strains, locus YHR030C, strain SLT2, active compounds read low
  normalized growth: 0.142 (active)
S. cerevisiae deletion strains, locus YHR079C, strain IRE1 (second series), active compounds read low
  normalized growth: 0.39 (active)
S. cerevisiae deletion strains, locus YHR094C, strain hxt1, active compounds read low
  normalized growth: 0.278 (active)
S. cerevisiae deletion strains, locus YHR129C, strain ARP1, active compounds read low
  normalized growth: 0.209 (active)
S. cerevisiae deletion strains, locus YHR200W, strain rpn10, active compounds read low
  normalized growth: 0.691 (active)
S. cerevisiae deletion strains, locus YIL066C, strain RNR3, active compounds read low
  normalized growth: 0.385 (active)
S. cerevisiae deletion strains, locus YIL073C, strain SPO22, active compounds read low
  normalized growth: 0.127 (active)
S. cerevisiae deletion strains, locus YIL125W, strain kgd1, active compounds read low
  normalized growth: 0.12 (active)
S. cerevisiae deletion strains, locus YIR030C, strain dcg1, active compounds read low
  normalized growth: 0.461 (active)
S. cerevisiae deletion strains, locus YJL095W, strain BCK1, active compounds read low
  normalized growth: 0.232 (active)
S. cerevisiae deletion strains, locus YJL134W, strain LCB3, active compounds read low
  normalized growth: 0.244 (active)
S. cerevisiae deletion strains, locus YJL168C, strain set2, active compounds read low
  normalized growth: 0.448 (active)
S. cerevisiae deletion strains, locus YJL187C, strain SWE1 (second series), active compounds read low
  normalized growth: 0.287 (active)
S. cerevisiae deletion strains, locus YJR043C, strain POL32, active compounds read low
  normalized growth: 0.552 (active)
S. cerevisiae deletion strains, locus YJR075W, strain HOC1, active compounds read low
  normalized growth: 0.6 (active)
S. cerevisiae deletion strains, locus YKL009W, strain mrt4, active compounds read low
  normalized growth: 0.874 (active)
S. cerevisiae deletion strains, locus YKL068W, active compounds read low
  normalized growth: 0.257 (active)
S. cerevisiae deletion strains, locus YKL085W, strain MDH1 (second series), active compounds read low
  normalized growth: 0.164 (active)
S. cerevisiae deletion strains, locus YKL085W, strain MDH1, active compounds read low
  normalized growth: 0.164 (active)
S. cerevisiae deletion strains, locus YKL190W, strain CNB1, active compounds read low
  normalized growth: 0.295 (active)
S. cerevisiae deletion strains, locus YKR001C, strain vps1, active compounds read low
  normalized growth: 0.0696 (active)
S. cerevisiae deletion strains, locus YLR039C, strain RIC1, active compounds read low
  normalized growth: 0.115 (active)
S. cerevisiae deletion strains, locus YLR058C, strain SHM2, active compounds read low
  normalized growth: 0.432 (active)
S. cerevisiae deletion strains, locus YLR102C, strain apc9, active compounds read low
  normalized growth: 0.431 (active)
S. cerevisiae deletion strains, locus YLR262C, strain YPT6, active compounds read low
  normalized growth: 0.125 (active)
S. cerevisiae deletion strains, locus YLR268W, strain sec22, active compounds read low
  normalized growth: 0.291 (active)
S. cerevisiae deletion strains, locus YLR330W, strain CHS5, active compounds read low
  normalized growth: 0.237 (active)
S. cerevisiae deletion strains, locus YLR342W, strain FKS1 (second series), active compounds read low
  normalized growth: 0.2 (active)
S. cerevisiae deletion strains, locus YLR371W, strain rom2, active compounds read low
  normalized growth: 0.147 (active)
S. cerevisiae deletion strains, locus YLR418C, strain cdc73, active compounds read low
  normalized growth: 0.162 (active)
S. cerevisiae deletion strains, locus YML016C, strain PPZ1, active compounds read low
  normalized growth: 0.402 (active)
S. cerevisiae deletion strains, locus YML032C, strain rad52, active compounds read low
  normalized growth: 0.586 (active)
S. cerevisiae deletion strains, locus YML124C, strain tub3, active compounds read low
  normalized growth: 0.385 (active)
S. cerevisiae deletion strains, locus YMR078C, strain ctf18, active compounds read low
  normalized growth: 0.857 (active)
S. cerevisiae deletion strains, locus YMR223W, strain ubp8, active compounds read low
  normalized growth: 0.465 (active)
S. cerevisiae deletion strains, locus YMR263W, strain SAP30, active compounds read low
  normalized growth: 0.763 (active)
S. cerevisiae deletion strains, locus YMR307W, strain GAS1, active compounds read low
  normalized growth: 0.129 (active)
S. cerevisiae deletion strains, locus YNL067W, strain RPL9B, active compounds read low
  normalized growth: 0.629 (active)
S. cerevisiae deletion strains, locus YNL128W, strain TEP1, active compounds read low
  normalized growth: 0.377 (active)
S. cerevisiae deletion strains, locus YNL153C, strain GIM3, active compounds read low
  normalized growth: 0.31 (active)
S. cerevisiae deletion strains, locus YNL233W, strain BNI4, active compounds read low
  normalized growth: 0.2 (active)
S. cerevisiae deletion strains, locus YNL250W, strain rad50, active compounds read low
  normalized growth: 0.262 (active)
S. cerevisiae deletion strains, locus YNL271C, strain bni1, active compounds read low
  normalized growth: 0.119 (active)
S. cerevisiae deletion strains, locus YNL298W, strain CLA4, active compounds read low
  normalized growth: 0.111 (active)
S. cerevisiae deletion strains, locus YNL307C, strain MCK1, active compounds read low
  normalized growth: 0.229 (active)
S. cerevisiae deletion strains, locus YNL322C, strain KRE1, active compounds read low
  normalized growth: 0.262 (active)
S. cerevisiae deletion strains, locus YNR052C, strain pop2, active compounds read low
  normalized growth: 0.241 (active)
S. cerevisiae deletion strains, locus YOL006C, strain TOP1, active compounds read low
  normalized growth: 0.107 (active)
S. cerevisiae deletion strains, locus YOL012C, strain htz1
  normalized growth: 0.22
S. cerevisiae deletion strains, locus YOL147C, strain pex11, active compounds read low
  normalized growth: 0.338 (active)
S. cerevisiae deletion strains, locus YOR061W, strain CKA2, active compounds read low
  normalized growth: 0.0978 (active)
S. cerevisiae deletion strains, locus YOR069W, strain VPS5, active compounds read low
  normalized growth: 0.14 (active)
S. cerevisiae deletion strains, locus YOR136W, strain idh2, active compounds read low
  normalized growth: 0.248 (active)
S. cerevisiae deletion strains, locus YOR144C, strain elg1, active compounds read low
  normalized growth: 0.425 (active)
S. cerevisiae deletion strains, locus YOR184W, strain ser1, active compounds read low
  normalized growth: 0.335 (active)
S. cerevisiae deletion strains, locus YOR316C, strain cot1, active compounds read low
  normalized growth: 0.377 (active)
S. cerevisiae deletion strains, locus YPL055C, strain LGE1, active compounds read low
  normalized growth: 0.174 (active)
S. cerevisiae deletion strains, locus YPL241C, strain CIN2, active compounds read low
  normalized growth: 0.648 (active)
S. cerevisiae deletion strains, locus YPR119W, strain clb2, active compounds read low
  normalized growth: 0.623 (active)
S. cerevisiae deletion strains, locus YPR141C, strain kar3, active compounds read low
  normalized growth: 0.383 (active)
S. cerevisiae deletion strains, locus YPR163C, strain tif3, active compounds read low
  normalized growth: 0.134 (active)
S. cerevisiae deletion strains, locus YPR167C, strain met16, active compounds read low
  normalized growth: 0.427 (active)
S. cerevisiae deletion strains, strain wtn01, active compounds read low
  normalized growth: 0.245 (active)
S. cerevisiae strains, strain wild type, active compounds read low
  normalized growth: 0.27 (active)
